# In ChEMBL document CHEMBL1961873, “Compounds: GSK PKIS; Assays: Nanosyn kinase panel” (2012):
# “And” between values parts separate entries of the source, which are not always exact repeats. Equal entries are not always repeated.
# Tests used:
# [1] = target: T1, Muscle, skeletal receptor tyrosine-protein kinase (Homo sapiens) (UniProt O15146); conditions: at 1 µM;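 also: reported value is the mean percent inhibition of MuSK kinase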
# T1 sequence (whole entry): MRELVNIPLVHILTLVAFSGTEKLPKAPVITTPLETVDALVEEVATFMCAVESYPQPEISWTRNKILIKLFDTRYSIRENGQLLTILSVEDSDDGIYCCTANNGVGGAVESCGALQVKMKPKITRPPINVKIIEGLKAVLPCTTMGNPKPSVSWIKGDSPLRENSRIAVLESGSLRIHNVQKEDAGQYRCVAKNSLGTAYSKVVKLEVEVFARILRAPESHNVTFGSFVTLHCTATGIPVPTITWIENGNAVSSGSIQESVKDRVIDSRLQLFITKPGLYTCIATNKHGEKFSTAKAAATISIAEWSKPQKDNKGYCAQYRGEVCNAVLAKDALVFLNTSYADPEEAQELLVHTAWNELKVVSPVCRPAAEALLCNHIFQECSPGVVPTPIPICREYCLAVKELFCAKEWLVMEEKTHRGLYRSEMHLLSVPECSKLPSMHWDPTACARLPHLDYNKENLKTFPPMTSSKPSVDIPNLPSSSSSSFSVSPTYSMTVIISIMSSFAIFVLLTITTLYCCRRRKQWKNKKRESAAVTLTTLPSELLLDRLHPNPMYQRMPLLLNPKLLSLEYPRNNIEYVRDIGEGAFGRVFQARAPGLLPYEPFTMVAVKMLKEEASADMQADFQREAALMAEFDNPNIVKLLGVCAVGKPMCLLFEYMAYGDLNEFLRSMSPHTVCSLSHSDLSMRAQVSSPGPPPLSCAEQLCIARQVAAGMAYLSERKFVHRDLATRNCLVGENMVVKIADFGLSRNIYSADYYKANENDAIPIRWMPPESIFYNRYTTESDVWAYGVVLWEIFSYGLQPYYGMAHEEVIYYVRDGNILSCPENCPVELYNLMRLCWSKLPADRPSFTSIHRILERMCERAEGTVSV
# [2] = target: Platelet-derived growth factor receptor alpha (Homo sapiens) (UniProt P16234); conditions: at 0.1 µM
# [3] = target: Platelet-derived growth factor receptor alpha (Homo sapiens) (UniProt P16234); conditions: at 1 µM
# [4] = test system: Platelet-derived growth factor receptor alpha (Homo sapiens), P16234 [D842V]; conditions: at 0.1 µM
# [5] = test system: Platelet-derived growth factor receptor alpha (Homo sapiens), P16234 [D842V]; conditions: at 1 µM
# [6] = test system: Platelet-derived growth factor receptor alpha (Homo sapiens), P16234 [T674I]; conditions: at 0.1 µM
# [7] = test system: Platelet-derived growth factor receptor alpha (Homo sapiens), P16234 [T674I]; conditions: at 1 µM
# [8] = test system: Platelet-derived growth factor receptor alpha (Homo sapiens), P16234 [V561D]; conditions: at 0.1 µM
# [9] = test system: Platelet-derived growth factor receptor alpha (Homo sapiens), P16234 [V561D]; conditions: at 1 µM
# [10] = target: Platelet-derived growth factor receptor beta (Homo sapiens) (UniProt P09619); conditions: at 0.1 µM;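 also: reported value is the mean percent inhibition of the kinase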
# Platelet-derived growth factor receptor beta (Homo sapiens), sequence (P09619 whole entry): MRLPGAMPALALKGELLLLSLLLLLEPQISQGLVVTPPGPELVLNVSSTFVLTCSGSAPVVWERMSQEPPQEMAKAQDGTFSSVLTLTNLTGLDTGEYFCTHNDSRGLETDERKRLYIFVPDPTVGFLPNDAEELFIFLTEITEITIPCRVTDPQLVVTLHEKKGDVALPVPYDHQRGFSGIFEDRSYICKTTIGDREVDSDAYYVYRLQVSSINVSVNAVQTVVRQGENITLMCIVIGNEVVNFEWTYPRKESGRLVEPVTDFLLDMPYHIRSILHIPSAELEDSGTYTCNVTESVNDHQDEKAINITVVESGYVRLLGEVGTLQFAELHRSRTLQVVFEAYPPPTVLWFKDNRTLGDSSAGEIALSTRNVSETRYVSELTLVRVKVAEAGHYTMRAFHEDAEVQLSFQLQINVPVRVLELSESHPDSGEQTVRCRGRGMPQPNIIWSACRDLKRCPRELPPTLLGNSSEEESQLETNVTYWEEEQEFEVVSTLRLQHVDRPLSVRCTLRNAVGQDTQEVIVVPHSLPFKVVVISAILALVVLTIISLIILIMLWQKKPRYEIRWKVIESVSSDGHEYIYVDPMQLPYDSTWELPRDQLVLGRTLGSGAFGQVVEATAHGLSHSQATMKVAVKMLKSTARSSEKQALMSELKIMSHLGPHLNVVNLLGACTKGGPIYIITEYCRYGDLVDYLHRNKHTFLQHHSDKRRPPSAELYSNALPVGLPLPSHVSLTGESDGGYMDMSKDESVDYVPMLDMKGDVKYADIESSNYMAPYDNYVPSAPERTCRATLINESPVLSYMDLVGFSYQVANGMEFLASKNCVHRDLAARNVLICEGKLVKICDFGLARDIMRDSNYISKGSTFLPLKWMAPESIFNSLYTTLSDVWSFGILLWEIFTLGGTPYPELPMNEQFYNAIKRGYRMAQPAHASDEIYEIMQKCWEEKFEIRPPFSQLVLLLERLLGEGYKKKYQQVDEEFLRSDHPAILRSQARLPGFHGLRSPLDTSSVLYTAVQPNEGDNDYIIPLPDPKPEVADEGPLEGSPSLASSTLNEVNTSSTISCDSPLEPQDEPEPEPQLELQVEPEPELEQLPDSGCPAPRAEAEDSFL
# Platelet-derived growth factor receptor alpha (Homo sapiens), P16234 [D842V], sequence (P16234 whole entry D842V): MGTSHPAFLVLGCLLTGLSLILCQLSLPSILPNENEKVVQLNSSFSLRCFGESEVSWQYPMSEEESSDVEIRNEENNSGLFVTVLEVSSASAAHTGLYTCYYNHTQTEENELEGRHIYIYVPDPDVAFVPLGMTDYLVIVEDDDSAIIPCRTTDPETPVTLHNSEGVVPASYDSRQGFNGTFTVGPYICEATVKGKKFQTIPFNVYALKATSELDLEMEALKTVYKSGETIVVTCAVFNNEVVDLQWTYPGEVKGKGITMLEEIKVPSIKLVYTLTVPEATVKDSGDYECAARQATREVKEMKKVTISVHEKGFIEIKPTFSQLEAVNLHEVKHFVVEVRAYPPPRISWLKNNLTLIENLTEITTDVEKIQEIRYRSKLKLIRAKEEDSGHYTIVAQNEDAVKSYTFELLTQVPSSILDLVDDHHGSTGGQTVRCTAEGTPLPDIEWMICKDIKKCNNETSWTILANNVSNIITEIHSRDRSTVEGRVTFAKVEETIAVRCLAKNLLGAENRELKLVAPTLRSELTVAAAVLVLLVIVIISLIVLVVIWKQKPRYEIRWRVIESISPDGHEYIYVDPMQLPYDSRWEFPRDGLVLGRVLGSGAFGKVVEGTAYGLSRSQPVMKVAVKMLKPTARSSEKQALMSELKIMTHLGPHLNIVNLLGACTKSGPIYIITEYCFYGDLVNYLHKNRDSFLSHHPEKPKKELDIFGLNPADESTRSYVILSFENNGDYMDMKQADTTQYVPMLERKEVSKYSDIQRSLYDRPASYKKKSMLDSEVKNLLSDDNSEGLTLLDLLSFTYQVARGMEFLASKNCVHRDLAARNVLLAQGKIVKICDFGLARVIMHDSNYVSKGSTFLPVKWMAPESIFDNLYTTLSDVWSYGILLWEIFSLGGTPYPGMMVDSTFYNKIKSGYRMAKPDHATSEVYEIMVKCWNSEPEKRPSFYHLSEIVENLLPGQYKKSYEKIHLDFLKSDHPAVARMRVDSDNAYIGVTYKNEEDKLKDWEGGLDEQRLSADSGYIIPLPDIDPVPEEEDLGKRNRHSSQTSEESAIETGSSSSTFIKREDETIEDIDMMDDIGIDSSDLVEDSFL
# Platelet-derived growth factor receptor alpha (Homo sapiens), sequence (P16234 whole entry): as the sequence (P16234 whole entry D842V) above, with V842D counted along it
# Platelet-derived growth factor receptor alpha (Homo sapiens), P16234 [V561D], sequence (P16234 whole entry V561D): as the sequence (P16234 whole entry D842V) above, with V561D, V842D counted along it
# Platelet-derived growth factor receptor alpha (Homo sapiens), P16234 [T674I], sequence (P16234 whole entry T674I): as the sequence (P16234 whole entry D842V) above, with T674I, V842D counted along it
SMILES,inhibition [1],inhibition [2],inhibition [3],inhibition [4],inhibition [5] [%],inhibition [6],inhibition [7],inhibition [8],inhibition [9],inhibition [10]
CNC(=O)c1ncccc1Nc1nc(Nc2cc3c(cc2OC)CCCN3C(=O)CN(C)C)nc2[nH]ccc12,16.7%,10.7%,20.6%,3.17%,7.19,5.75%,6.87%,3.32%,9.94%,7.26%
Cn1c(-c2nonc2N)nc2cnccc21,5.28%,2.63%,7.48%,2.81%,4.99,4.72%,6.95%,1.45%,3.93%,1.55%
CS(=O)(=O)Nc1ccc(-c2ccc3c(NC(=O)C4CC4)n[nH]c3c2)cc1,7.76%,12.9%,28.5%,3.79%,10.3,4.77%,4.09%,5.95%,26.5%,3.96%
COc1cccc(Nc2nccc(-c3cnn4ncccc34)n2)c1,25.3%,14.3%,49.3%,6.1%,47.1,12.6%,80.7%,26.4%,64.1%,23.9%
COc1ccc2ncn(-c3cc(O[C@H](C)c4ccccc4C(F)(F)F)c(C(N)=O)s3)c2c1,22.4%,8.31%,35.4%,4.46%,24.9,0.36%,9.23%,5.47%,26.1%,6.65%
O=C(O[C@H]1CN[C@H](C#Cc2cc3ncnc(Nc4ccc5c(ccn5Cc5cc(F)ccc5F)c4)c3s2)C1)N1CCOCC1,4.92%,6.05%,12.3%,2.95%,3.49,5.88%,6.54%,7.32%,5.97%,2.48%
CNC(=O)c1sc(-n2cnc3cc(OC)c(OC)cc32)cc1OCc1ccccc1C(F)(F)F,2.82%,17.2%,59.7%,3.81%,28,4.17%,9.43%,7.81%,44.8%,9.81%
CC1=C(C(=O)Nc2ccc3[nH]ncc3c2)C(c2ccc(F)cc2)N=C(c2ccc(C(F)(F)F)nc2)N1 (centres undefined),5.28%,6.34%,8.66%,2.97%,3.35,3.34%,4.17%,3.03%,3.17%,1.04%
CS(=O)(=O)CCNCc1ccoc1-c1ccc2ncnc(Nc3ccc(OCc4ccccc4)cc3)c2c1,3.07%,7.98%,15.1%,-0.69%,2.14,4.43%,8.96%,1.67%,7.53%,0.39%
Cc1c2ccc(N(C)c3ccnc(Nc4cccc(S(N)(=O)=O)c4)n3)cc2nn1C,5.12%,63.5%,86.5%,13.9%,57.9,77%,96.5%,71.5%,92.5%,53.9%
NS(=O)(=O)c1ccc(N/N=C2\C(=O)Nc3ccc(C(=O)NCc4ccncc4)cc32)cc1,21.9%,23.6%,69.4%,18.8%,71.5,3.72%,16.9%,15.6%,61.3%,45.6%
CN(c1ccc(NC(=O)NCCN2CCOCC2)cc1)c1ccnc(Nc2ccc(CS(C)(=O)=O)cc2)n1,8.61%,51.8%,84.4%,2.7%,28.6,63.9%,95%,61.6%,90.1%,33.7%
CCn1c(-c2nonc2N)nc2cncc(C(=O)NCCNC)c21,-0.23%,5.61%,14.2%,4.53%,7.01,3.41%,11.4%,3.13%,5.82%,16.2%
Cc1nnc(-c2cccc(-c3ccc(C(=O)NCC4CC4)cc3)c2)o1,6.37%,13.9%,15.2%,2.78%,5.47,6.98%,11.6%,4.66%,3.3%,5.4%
CS(=O)(=O)Nc1ccc(-c2cc(-c3ccccc3)cc(C(N)=O)c2N)cc1,5.45%,5.04%,12.1%,-0.88%,1.32,3.63%,9.21%,3.05%,5.7%,4%
OCCCNc1nccc(-c2c(-c3ccc(F)cc3)nn3cc(C(F)(F)F)ccc23)n1,6.98%,10.9%,15.3%,2.53%,5.03,4.67%,6.04%,0.23%,6.06%,6.16%
CCS(=O)(=O)c1ccc(OC)c(Nc2ncc(-c3cccc(C(C)=O)c3)o2)c1,4.06%,23.2%,68%,20.1%,72.8,7.08%,8.46%,22.1%,68.2%,53.7%
CNC(=O)c1cncc(/C=C/c2ccccc2C)c1,3.97%,11.8%,17.8%,3.85%,5.79,4.91%,5.69%,4.75%,17%,6.6%
Fc1cccc(COc2ccc(Nc3ncncc3C#Cc3ccccc3)cc2Cl)c1,3.28%,13%,12.4%,5.22%,4.74,8.12%,9.74%,8.16%,5.45%,6.95%
Nc1ncnc2occ(-c3ccc(NC(=O)Nc4cc(C(F)(F)F)ccc4F)cc3)c12,94.1% and 97.6%,80.4% and 68.5%,93.4% and 90.3%,17% and 8.08%,,75.6% and 72.8%,97.9% and 83%,88.8% and 81.8%,97.9% and 96.5%,48.5% and 28.9%
